The values below come from PubChem BioAssay (Tox21).

Results filed as inconclusive are left out. Values without a mark were called inactive. Active and inactive are the calls of the source. Calls come from the whole dose curve; as a rule, active = well fitted activation curve with a large enough effect in the repeat runs; inconclusive = weak or mixed curves; inactive = no such curve, though single readings can be large or run the other way.
% is set by controls: 0 for no effect and ±100 for the full control effect; potency is the fitted concentration of half-maximal effect.

The target of this assay is Nuclear receptor subfamily 1 group I member 2 (Rattus norvegicus) (UniProt Q9R1A7). The experiment in a line: Rat pregnane X receptor (rPXR) activation by small molecules, qHTS assay (AID 1346983). Note: nearly all actives have a fitted effect of over 20% in size. As to conditions: rPXR luciferase reporter cells, One-Glo luminescence, 24 h; max activation: hits give high values. From the text: National Center for Advancing Translational Sciences [NCATS] NIH Chemical Genomics Center [NCGC] U.S. Environmental Protection Agency [EPA] National Institutes of Environmental Health Sciences [NIEHS] National Toxicology Program [NTP] Assay overview: The Pregnane X receptor (PXR), a ligand activated nuclear receptor plays a critical role in the regulation of genes involved in drug metabolism and transporters. PXR binds xenobiotics and when compounds interact with PXR produces enhanced expression of CYP3A genes. In humans PXR activation and CYP3A4 induction can be problematic due to their interactions with co-medicated drugs and decrease their efficacy or increase their own metabolism. However, there are known species-specific differences with regard to PXR activation that should be taken into account when animal PXR data are extrapolated to humans. A cell based rat PXR (rPXR) assay (developed by Puracyp, Inc., CA) was used to assess the activation of rPXR.
Chain of Nuclear receptor subfamily 1 group I member 2 (Rattus norvegicus) (Q9R1A7 whole entry, looked up): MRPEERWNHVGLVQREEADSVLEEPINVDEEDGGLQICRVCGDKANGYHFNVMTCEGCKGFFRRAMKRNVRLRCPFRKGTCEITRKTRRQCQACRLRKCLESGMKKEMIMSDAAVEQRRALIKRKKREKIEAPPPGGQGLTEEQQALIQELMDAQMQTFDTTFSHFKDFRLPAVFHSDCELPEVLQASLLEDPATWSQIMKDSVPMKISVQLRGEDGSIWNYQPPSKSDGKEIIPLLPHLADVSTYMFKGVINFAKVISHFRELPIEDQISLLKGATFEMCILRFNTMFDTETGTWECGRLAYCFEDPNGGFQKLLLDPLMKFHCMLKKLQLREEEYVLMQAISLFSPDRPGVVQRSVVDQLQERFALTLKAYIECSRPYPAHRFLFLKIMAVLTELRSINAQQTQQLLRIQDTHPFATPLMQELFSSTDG
Assay Protocol Summary: rPXR cells were dispensed at 2,000 per well in 5uL of assay medium into white, solid-bottom 1536-well plates using a Multidrop Combi dispenser (Thermo Scientific). The assay plates were incubated at 37 C for 5hr before transferring 23 nL of test compounds dissolved in DMSO and positive control via Pintool station (Wako). The assay plates were incubated at 37 C for 24 hr. Then 5ul One-Glo assay reagent (Promega) was added to each plate by a Flying Reagent Dispenser (FRD, Aurora Discovery) and following 30 min incubation at room temperature, luciferase activity was quantified on a ViewLux plate reader (Perkin Elmer).
On the technique in general: Quantitative high-throughput screening tests each substance at several concentrations.
With `O=C(Oc1cccc2cccnc12)c1ccccc1`, the max activation was -3.5%.

For the compound `CC(C)(C)C(=O)OCOC(=O)[C@@H]1N2C(=O)[C@@H](NC(=O)[C@H](N)c3ccccc3)[C@H]2SC1(C)C`, the max activation was -1.52%.

Regarding `CCCCC(CC)CN=C(N)NC(N)=NCCCCCCN=C(N)NC(N)=NCC(CC)CCCC` (stereo not given), the max activation is -27.3%.

With `C[C@H]1[C@H]2CC[C@H]3[C@@H]4CC=C5C[C@@H](N(C)C)CC[C@]5(C)[C@H]4CC[C@]23CN1C`, the max activation was -5.76%.

On to `NC(=O)CC[C@@H]1NC(=O)[C@H](Cc2ccccc2)NC(=O)[C@H](Cc2ccc(O)cc2)NC(=O)CCSSC[C@@H](C(=O)N2CCC[C@H]2C(=O)N[C@@H](CCCN=C(N)N)C(=O)NCC(N)=O)NC(=O)[C@H](CC(N)=O)NC1=O`, for which the max activation was -2.21%.

In the case of `Cc1cccc(CN2CCN(C(c3ccccc3)c3ccc(Cl)cc3)CC2)c1` (stereo not given), the max activation is -4.36%.

In the case of `CCCCCCC[N+](CC)(CC)CCCCc1ccc(Cl)cc1`, the max activation was -3.24%.

With `CC(=O)SC[C@@H](Cc1ccccc1)C(=O)NCC(=O)OCc1ccccc1`, the max activation was -6.71%.

Consider `CCOC(=O)O[C@]1(C(=O)OCCl)CC[C@H]2[C@@H]3CCC4=CC(=O)C=C[C@]4(C)[C@H]3[C@@H](O)C[C@@]21C`, for which the max activation is -1.8%.

With `Cc1cc(O)c2ccccc2c1O`, the max activation was 10%.

As for `N/C(=N\N=C\c1ccc(Cl)cc1)N/N=C/c1ccc(Cl)cc1`, the max activation was -3.26%.

Consider `Cn1cc(C(=O)[C@@H]2CCc3nc[nH]c3C2)c2ccccc21`, for which the max activation was -0.66%.

On to `CCC1=C[C@@H]2CN(C1)Cc1c([nH]c3ccccc13)[C@@](C(=O)OC)(c1cc3c(cc1OC)N(C)[C@H]1[C@@](O)(C(=O)OC)[C@H](OC(C)=O)[C@]4(CC)C=CCN5CC[C@]31[C@@H]54)C2`, for which the Potency is 3.55 µM (active).

As for `Clc1ccccc1C(c1ccccc1)(c1ccccc1)n1ccnc1`, the Potency was 3.98 µM (active).

In the case of `O=C(OC[C@H]1O[C@@H](OC(=O)c2cc(O)c(O)c(OC(=O)c3cc(O)c(O)c(O)c3)c2)[C@H](OC(=O)c2cc(O)c(O)c(OC(=O)c3cc(O)c(O)c(O)c3)c2)[C@@H](OC(=O)c2cc(O)c(O)c(OC(=O)c3cc(O)c(O)c(O)c3)c2)[C@@H]1OC(=O)c1cc(O)c(O)c(OC(=O)c2cc(O)c(O)c(O)c2)c1)c1cc(O)c(O)c(OC(=O)c2cc(O)c(O)c(O)c2)c1`, the max activation was -10.1%.

As to `Clc1ccc2nsnc2c1NC1=NCCN1`, the max activation is -3.32%.

Take `O=C1Cc2cc(CCN3CCN(c4nsc5ccccc45)CC3)c(Cl)cc2N1`: the max activation was -10.8%.

With `CCc1oc2ccccc2c1C(=O)c1cc(Br)c(O)c(Br)c1`, the max activation was -3.61%.

For `CC(C)(C)CC(C)(C)c1ccc(O)c(Cc2ccc(Cl)cc2Cl)c1`, the max activation was -0.0398%.

For `CCOc1ccc2nc3cc(N)ccc3c(N)c2c1`, the max activation is 1.69%.

On to `O=c1c(-c2ccccc2)c1-c1ccccc1`, for which the max activation is -15.6%.

Consider `CCCC1O[C@@H]2C[C@H]3[C@@H]4CCC5=CC(=O)C=C[C@]5(C)[C@H]4[C@@H](O)C[C@]3(C)[C@]2(C(=O)CO)O1` (stereo not given in full), for which the Potency is 12.6 µM (active).

For the compound `CCN1/C(=C/C=C/c2sc3ccccc3[n+]2CC)Sc2ccccc21`, the max activation is -26.5%.

Turning to `CC1=C(C(=O)OC(C)C)C(c2cccc([N+](=O)[O-])c2)C(C(=O)OC2CN(C(c3ccccc3)c3ccccc3)C2)=C(N)N1` (stereo not given), the max activation was -6.42%.

As for `Cc1cc(C2CCCCC2)n(O)c(=O)c1`, the max activation is -2.39%.

Regarding `CC(C)(C)NC(=O)[C@@H]1C[C@@H]2CCCC[C@@H]2CN1C[C@@H](O)[C@H](Cc1ccccc1)NC(=O)[C@H](CC(N)=O)NC(=O)c1ccc2ccccc2n1`, the max activation was 7.59%.

For `O=C(Nc1ccc(Oc2ccc(Cl)cc2)c(Cl)c1)c1cc(I)cc(I)c1O`, the max activation is -12.9%.

For `COc1ccc(-c2ccc3cc(C(=O)O)ccc3c2)cc1C12CC3CC(CC(C3)C1)C2`, the max activation was -8.07%.

`CN(C)[C@@H]1C(=O)C(C(N)=O)=C(O)[C@@]2(O)C(=O)C3=C(O)c4c(O)ccc(Cl)c4[C@@H](O)[C@H]3C[C@@H]12`: the max activation is -0.517%.

As for `COc1cc(/C=C/C(=O)O[C@H]2CC[C@]34C[C@]35CC[C@]3(C)[C@@H]([C@H](C)CCC=C(C)C)CC[C@@]3(C)[C@@H]5CC[C@H]4C2(C)C)ccc1O`, the max activation was -10.7%.

Turning to `CC(C)=CCOc1ccc(/C=C/C(=O)c2ccc(OCC=C(C)C)cc2OCC(=O)O)cc1`, the max activation is -3.35%.

As to `O=C(N/N=C/c1ccccc1O)c1ccncc1`, the max activation is -3.33%.

In the case of `C[C@@H]1C[C@H]2[C@@H]3CCC4=CC(=O)C=C[C@]4(C)[C@@]3(Cl)[C@@H](O)C[C@]2(C)[C@@]1(OC(=O)c1ccco1)C(=O)CCl`, the Potency was 2 µM (active).

For `CC[C@@]1(O)C(=O)OCc2c1cc1n(c2=O)Cc2cc3c(CN(C)C)c(O)ccc3nc2-1`, the max activation is -5.54%.

Regarding `O=C(Nc1cccc(C(F)(F)F)c1)c1cc(Br)cc(Br)c1O`, the max activation is -18.6%.

Turning to `Cc1ccc(O)c2ncccc12`, the max activation is -0.8%.

Turning to `CN1CCC(Nc2ncc3ncnc(Nc4ccc(F)c(Cl)c4)c3n2)CC1`, the max activation was -19.5%.

With `O=c1[nH]cnc2nc[nH]c12`, the max activation is -3.71%.

Regarding `CC[C@H](c1ccc(O)cc1)[C@@H](CC)c1ccc(O)cc1`, the max activation is -4.59%.

As for `CCCCCCCCCCCCCCCC[N+](C)(C)CCN(Cc1ccc(OC)cc1)c1ncccn1`, the max activation was -2.3%.
